# Records with an inconclusive call do not appear. Entries that show only a call come without a potency. A number with no mark means an inactive call. Activity calls are given as the source filed them. Unless noted, the call rests on the fitted dose curve; in most records, active means well fitted curve in the direction sought with a large enough effect; inconclusive means small, poorly fitted or top-dose-only effect, or another doubt; inactive means no such curve, though single readings can be large; an effect the other way counts as inactive or inconclusive.
# Tests used:
# [1] = target: Calcium and integrin-binding protein 1 (Homo sapiens) (UniProt Q99828); assay: Primary qHTS for Identification of Calcium Integrin Binding Protein 1 (CIB1) Competitor (AID 1508620);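 further: GST tagged CIB1 binding a fluorescein labelled alphaIIb integrin peptide tracer; top concentration of the series differs between compounds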
# Procedure, shortened: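 Fluorescence polarization competition: CIB1-GST (1 uM final) preincubated with compound 15 min at room temperature, then FITC-labeled alphaIIb peptide (100 nM final) added for another 15 min. Polarization read at Ex 480/Em 540.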
# [2] = target: Rap guanine nucleotide exchange factor 3 (Homo sapiens) (UniProt O95398); assay: Confirmatory qHTS for agonist of cAMP-regulated guanine nucleotide exchange factor 3 (EPAC1) (AID 1645881);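 further: EPAC1 catalysed release of BODIPY-GDP from Rap1B seen as fluorescence loss; nearly all actives have a fitted effect of over 75% in size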
# [3] = target: Rap guanine nucleotide exchange factor 4 (Homo sapiens) (UniProt Q8WZA2); assay: Confirmatory qHTS for agonist of cAMP-regulated guanine nucleotide exchange factor 4 (EPAC2) (AID 1645884);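 further: nucleotide exchange releases bodipy-GDP from Rap1 and this lowers its fluorescence; nearly all actives have a fitted effect of over 65% in size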
# [4] = target: Rap guanine nucleotide exchange factor 4 (Homo sapiens) (UniProt Q8WZA2); assay: Confirmatory qHTS for antagonist of cAMP-regulated guanine nucleotide exchange factor 4 (EPAC2) (AID 1645885); further: nearly all actives have a fitted effect of over 25% in size; further: potency means the concentration at half of the fitted maximal effect
# [5] = target: Rap guanine nucleotide exchange factor 3 (Homo sapiens) (UniProt O95398); assay: Counterscreen qHTS for antagonist of cAMP-regulated guanine nucleotide exchange factor 3 (EPAC1) (AID 1645888);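 further: fluorescence loss as bound BODIPY-GDP is released from Rap1B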
# Procedure, shortened: (§1)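 Measured: fluorescence of BODIPY-GDP bound to Rap1B, which falls as exchange proceeds. Conditions include 50 uM competing GDP, 5 and 30 min reads, and a later cAMP challenge for antagonist detection.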
# [6] = target: Glutathione peroxidase 1 (Homo sapiens) (UniProt P07203); assay: Primary qHTS Assay for Inhibitors of Recombinant Selenoprotein Glutathione Peroxidase 1 (GPX1) (AID 1845191); further: nearly all actives have a fitted effect of over 65% in size
# Procedure, shortened: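 Recombinant GPX1 (10 nM final) was preincubated with compound for 30 min at room temperature, then reacted with 1 mM GSH, 0.5 mM CHP, 0.5 mM NADPH and 100 nM glutathione reductase; NADPH fluorescence (340/450 nm) was read at 0 and 15 min.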
# [7] = target: Rap guanine nucleotide exchange factor 3 (Homo sapiens) (UniProt O95398); assay: Confirmatory qHTS for antagonist of cAMP-regulated guanine nucleotide exchange factor 3 (EPAC1) (AID 1645880); further: nearly all actives have a fitted effect of over 55% in size
# Procedure, shortened: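 Nucleotide exchange uses 100 nM EPAC1, 250 nM RAP1B-BODIPY-GDP and 50 uM GDP, with compounds in a concentration-titration series. After 5 min at room temperature, fluorescence (480 nm ex/540 nm em) is read every 5 min for 30 min. Data are normalized to control ATA and DMSO.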
# [8] = target: Rap guanine nucleotide exchange factor 3 (Homo sapiens) (UniProt O95398); assay: Counterscreen qHTS for agonist of cAMP-regulated guanine nucleotide exchange factor 3 (EPAC1) (AID 1645889); further: nearly all actives have a fitted effect of over 40% in size
# Procedure, shortened: as §1
# [9] = target: Lysosomal alpha-glucosidase (Homo sapiens) (UniProt P10253); assay: Confirmation of Inhibitors and Activators of Purified Human alpha-Glucosidase (AID 2115; active means well fitted curve in either direction with a large enough effect)
# Procedure, shortened: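 Purified human enzyme (4 nM) with 4-methylumbelliferyl-alpha-D-glucopyranoside (400 uM), compounds up to 77 uM, in citrate/phosphate buffer pH 5.0 with 0.005% Tween-20. After 20 min at RT, stopped at pH 10; fluorescence ex 365/em 440 nm; AC50 from Hill fits.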
# [10] = target: Mitogen-activated protein kinase 10 (Mus musculus) (UniProt Q61831); assay: JNK3 AlphaScreen Assay (AID 530; active means well fitted curve in either direction with a large enough effect, not every such curve was filed as active;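 further: kinase came from lysate of stimulated human HepG2 cells; signal reports phosphorylation of biotinylated GST-cJun 1-79 at Ser73 with 10 µM ATP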)
# Procedure, shortened: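 Inhibitors reduce antibody binding to phosphorylated biotin-cJun, lowering AlphaScreen luminescence. Lysates from HepG2 cells pre-activated by IL-1beta plus TNF-alpha supplied JNK3; compounds were titrated.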
# [11] = target: Cytochrome P450 3A4 (Homo sapiens) (UniProt P08684); assay: qHTS Assay for Inhibitors and Substrates of Cytochrome P450 3A4 (AID 884); further: nearly all actives have a fitted effect of over 50% in size
# Procedure, shortened: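 20 nM human CYP3A4 with 25 uM Luciferin-PPXE (at KM) in 200 mM KPO4, preincubated 10 min with compound; NADPH regeneration started a 60 min RT reaction. Luciferin detected by luminescence, normalized to 57 uM ketoconazole as full inhibition.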
# [12] = AP1 Signaling Pathway (AID 357; active means well fitted curve in either direction with a large enough effect, not every such curve was filed as active;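 further: ME-180 reporter cells stimulated with EGF at its EC50 level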); settings: ME-180 (cervical carcinoma) AP-1-bla reporter, EGF-induced, beta-lactamase ratio, 5 h; at 7.69 µM (top of the series) unless noted
# Procedure, shortened: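 In this screen, ME-180 cells in Opti-MEM with 0.5% dialyzed FBS received EC50 EGF and compound titrations for 5 h. AP-1 reporter beta-lactamase was detected via CCF4 ratio, giving AC50 for positive and negative modulators.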
# [13] = NFAT Signaling Pathway (AID 444; active means well fitted curve in either direction with a large enough effect, not every such curve was filed as active;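 further: carbachol stimulus at about its EC50 of 1 µM final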); settings: Jurkat NFAT-bla M1, carbachol, beta-lactamase ratio, 5 h; at 7.69 µM (top of the series) unless noted
# Procedure, shortened: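 Jurkat cells carrying an NFAT-driven β-lactamase reporter and co-transfected muscarinic M1 receptor were treated with compound plus carbachol (1 uM final, an EC50 level) for 5 h at 37 °C. CCF4 loading followed for 1 h at RT; 460/530 nm ratio gave %activity.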
# Sequence of Cytochrome P450 3A4 (Homo sapiens) (P08684 whole entry, looked up): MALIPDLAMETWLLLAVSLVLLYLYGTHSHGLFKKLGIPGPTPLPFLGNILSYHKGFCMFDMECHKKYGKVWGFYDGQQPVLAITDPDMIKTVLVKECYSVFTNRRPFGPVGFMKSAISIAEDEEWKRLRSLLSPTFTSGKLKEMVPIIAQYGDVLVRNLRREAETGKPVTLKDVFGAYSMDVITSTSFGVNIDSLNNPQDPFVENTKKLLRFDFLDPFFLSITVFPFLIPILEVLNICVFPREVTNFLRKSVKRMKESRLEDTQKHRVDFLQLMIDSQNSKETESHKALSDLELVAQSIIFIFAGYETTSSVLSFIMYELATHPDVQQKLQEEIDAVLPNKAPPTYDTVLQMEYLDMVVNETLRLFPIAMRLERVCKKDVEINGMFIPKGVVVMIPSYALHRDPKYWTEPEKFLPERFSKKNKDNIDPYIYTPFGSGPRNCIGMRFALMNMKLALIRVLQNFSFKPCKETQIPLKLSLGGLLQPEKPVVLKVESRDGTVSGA
# Sequence of Calcium and integrin-binding protein 1 (Homo sapiens) (Q99828 whole entry, looked up): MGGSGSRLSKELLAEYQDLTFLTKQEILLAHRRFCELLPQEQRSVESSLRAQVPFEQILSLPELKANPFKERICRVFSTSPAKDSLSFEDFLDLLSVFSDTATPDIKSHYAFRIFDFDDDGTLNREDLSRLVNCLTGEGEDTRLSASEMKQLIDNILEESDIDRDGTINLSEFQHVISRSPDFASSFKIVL
# Sequence of Rap guanine nucleotide exchange factor 4 (Homo sapiens) (Q8WZA2 whole entry, looked up): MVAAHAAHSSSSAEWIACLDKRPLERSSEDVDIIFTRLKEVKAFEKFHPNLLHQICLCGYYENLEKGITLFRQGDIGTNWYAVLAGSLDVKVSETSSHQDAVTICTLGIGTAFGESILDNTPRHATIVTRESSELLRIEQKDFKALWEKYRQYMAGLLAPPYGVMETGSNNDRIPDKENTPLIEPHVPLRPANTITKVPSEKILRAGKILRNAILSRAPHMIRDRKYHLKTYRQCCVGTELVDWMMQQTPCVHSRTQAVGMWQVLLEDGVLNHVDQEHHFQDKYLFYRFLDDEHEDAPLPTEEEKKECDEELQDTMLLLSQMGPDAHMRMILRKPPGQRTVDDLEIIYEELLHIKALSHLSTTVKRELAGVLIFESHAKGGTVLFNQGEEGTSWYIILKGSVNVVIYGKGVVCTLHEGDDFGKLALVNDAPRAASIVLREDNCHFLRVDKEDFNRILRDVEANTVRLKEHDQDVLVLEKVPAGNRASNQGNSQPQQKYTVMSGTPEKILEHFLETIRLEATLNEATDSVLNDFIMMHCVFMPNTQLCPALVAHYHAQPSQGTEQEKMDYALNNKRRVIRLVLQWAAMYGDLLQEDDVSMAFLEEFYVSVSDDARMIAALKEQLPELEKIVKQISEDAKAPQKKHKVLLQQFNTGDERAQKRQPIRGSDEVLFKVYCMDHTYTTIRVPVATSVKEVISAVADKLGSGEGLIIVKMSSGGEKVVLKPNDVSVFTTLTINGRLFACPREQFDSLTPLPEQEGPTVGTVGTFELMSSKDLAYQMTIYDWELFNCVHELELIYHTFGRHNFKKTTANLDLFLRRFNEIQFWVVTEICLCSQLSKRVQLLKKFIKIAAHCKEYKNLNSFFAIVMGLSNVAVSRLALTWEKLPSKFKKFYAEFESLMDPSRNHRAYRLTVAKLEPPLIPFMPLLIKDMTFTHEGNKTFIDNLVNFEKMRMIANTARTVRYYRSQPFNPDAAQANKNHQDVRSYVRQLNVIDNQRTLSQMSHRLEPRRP
# Sequence of Rap guanine nucleotide exchange factor 3 (Homo sapiens) (O95398 whole entry, looked up): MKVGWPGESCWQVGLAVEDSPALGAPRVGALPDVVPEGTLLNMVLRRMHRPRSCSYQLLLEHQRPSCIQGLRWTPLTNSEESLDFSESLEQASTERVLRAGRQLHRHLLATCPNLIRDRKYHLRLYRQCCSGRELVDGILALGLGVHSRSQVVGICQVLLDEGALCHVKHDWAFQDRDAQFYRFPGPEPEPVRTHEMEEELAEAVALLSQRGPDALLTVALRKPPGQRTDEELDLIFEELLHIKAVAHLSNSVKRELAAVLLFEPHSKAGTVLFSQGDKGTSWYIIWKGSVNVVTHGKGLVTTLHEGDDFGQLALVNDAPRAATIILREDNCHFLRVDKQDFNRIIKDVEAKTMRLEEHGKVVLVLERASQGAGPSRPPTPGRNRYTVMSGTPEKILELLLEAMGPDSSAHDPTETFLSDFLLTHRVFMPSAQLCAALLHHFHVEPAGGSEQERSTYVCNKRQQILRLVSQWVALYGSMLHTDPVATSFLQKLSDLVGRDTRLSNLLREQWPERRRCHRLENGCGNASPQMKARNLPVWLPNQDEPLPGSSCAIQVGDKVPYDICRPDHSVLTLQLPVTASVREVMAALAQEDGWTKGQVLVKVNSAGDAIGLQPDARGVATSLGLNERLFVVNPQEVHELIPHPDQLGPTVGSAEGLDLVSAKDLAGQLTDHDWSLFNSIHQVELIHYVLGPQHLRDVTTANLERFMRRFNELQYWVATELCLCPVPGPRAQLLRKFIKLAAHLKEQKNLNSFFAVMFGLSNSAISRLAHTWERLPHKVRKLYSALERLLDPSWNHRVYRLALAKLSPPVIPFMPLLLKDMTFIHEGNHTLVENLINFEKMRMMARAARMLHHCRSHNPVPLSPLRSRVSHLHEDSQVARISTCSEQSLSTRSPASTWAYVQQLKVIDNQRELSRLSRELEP
# Sequence of Glutathione peroxidase 1 (Homo sapiens) (P07203 whole entry, looked up): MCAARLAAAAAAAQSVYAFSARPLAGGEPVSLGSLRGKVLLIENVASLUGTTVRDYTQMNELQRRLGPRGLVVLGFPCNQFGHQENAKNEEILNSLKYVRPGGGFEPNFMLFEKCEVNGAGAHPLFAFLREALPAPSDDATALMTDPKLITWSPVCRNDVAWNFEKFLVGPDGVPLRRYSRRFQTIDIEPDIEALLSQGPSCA
smiles,measurement,setting,value
O=C(CSc1nnc(-c2cccc(S(=O)(=O)N3CCCC3)c2)n1-c1ccccc1)Nc1ccc(C(=O)O)cc1,Potency,[1],inactive
same,outcome,[2],inactive
same,activation,[3],-2.44% [at 17.1 µM]
same,"activity change, negative = inhibition",[4],-11.1% [at 12.7 µM]
same,outcome,[5],inactive
Cc1ccc(NS(=O)(=O)c2cc3c(cc2Cl)CCC(=O)N3)cc1Cl,Potency,[1],inactive
same,Potency,[6],inactive
CC(=O)NC(c1ccco1)c1cc(Cl)c2ccccc2c1O (stereo unspecified),Potency,[1],inactive
same,Potency,[7],inactive
same,outcome,[2],inactive
same,activation,[3],3.62% [at 17.1 µM]
same,outcome,[5],inactive
COc1ccc(N2C(=O)c3ccccc3C2=O)cc1,Potency,[1],inactive
same,Potency,[7],inactive
same,outcome,[2],inactive
same,outcome,[3],inactive
same,Potency,[4],inactive
same,outcome,[5],inactive
same,outcome,[8],inactive
CC(=O)NC(c1cccs1)c1cc(Cl)c2ccccc2c1O (stereo unspecified),Potency,[1],inactive
same,Potency,[7],inactive
same,outcome,[2],inactive
same,outcome,[3],inactive
same,Potency,[4],12 µM (active)
CC(=O)c1ccc(N2CCN(S(=O)(=O)c3ccc4c(c3)CC(C)N4C(C)=O)CC2)cc1 (stereo unspecified),Potency,[9],inactive
same,Potency,[1],inactive
CCCn1c(-c2ccc(F)cc2)nc2c(NC3CCN(Cc4ccccc4)CC3)nc(C)nc21,outcome,[10],inactive
same,Potency,[11],inactive
same,Potency,[1],inactive
CCCn1c(C)nc2c(NCCCCN(C)C)nc(C)nc21,outcome,[10],inactive
same,Potency,[1],inactive
O=C1Cc2cc(S(=O)(=O)N3CCN(c4ccc(O)cc4)CC3)ccc2N1,Potency,[9],1.88 µM (active)
same,Potency,[1],inactive
CCCn1c(C)nc2c(NCC3CCCN3CC)nc(C)nc21 (stereo unspecified),outcome,[10],inactive
same,Potency,[11],inactive
same,Potency,[1],inactive
CC(=O)c1ccc(N2CCN(S(=O)(=O)c3ccc4c(c3)n(C)c(=O)n4C)CC2)cc1,Potency,[9],inactive
same,Potency,[1],inactive
O=C1Cc2cc(S(=O)(=O)N3CCN(c4cccc(C(F)(F)F)c4)CC3)ccc2N1,Potency,[9],14.9 µM (active)
same,Potency,[1],inactive
O=C1Cc2cc(S(=O)(=O)N3CCN(c4ccc(CO)cc4)CC3)ccc2N1,Potency,[9],13 µM (active)
same,Potency,[1],inactive
CCCn1c(C)nc2c(NCCN(C(C)C)C(C)C)nc(C)nc21,outcome,[10],inactive
same,Potency,[1],inactive
COc1ccc(N2CCN(S(=O)(=O)c3ccc4c(c3)CC(=O)N4)CC2)cc1,Potency,[9],23.7 µM (active)
same,Potency,[1],inactive
COc1ccc(-n2c(C)c(C(C)=O)c3cc(O)ccc32)cc1,"activity change, negative = inhibition",[12],-14.7% [at 17.2 µM]
same,"activity change, negative = inhibition",[13],1.89% [at 17.2 µM]
same,Potency,[1],inactive
O=Cc1ccc(N2CCN(S(=O)(=O)c3ccc4c(c3)CC(=O)N4)CC2)cc1,Potency,[9],3.66 µM (active)
same,Potency,[1],inactive
CCCn1c(C)nc2c(N3CCN(C)CC3)nc(C)nc21,outcome,[10],inactive
same,Potency,[1],inactive
CCCn1c(C)nc2c(N3CCC(N4CCN(C)CC4)CC3)nc(C)nc21,outcome,[10],inactive
same,Potency,[11],inactive
same,Potency,[1],inactive

# Reference: PubChem BioAssay (NCATS)
